# From publication PMC7862700, “An all-to-all approach to the identification of sequence-specific readers for epigenetic DNA modifications on cytosine”
# Key:
# Experiment in all cases: DAPPL (digital affinity profiling via proximity ligation, sequencing); 10 mM Tris-HCl pH 7.5, 50 mM NaCl, 1 mM DTT, 4% glycerol, room temperature, 30 min; GST-TFs on glutathione beads, 16-mer random dsDNA library, 0.1% formaldehyde crosslink after washing; high values mean tight binding
# FLI1 = target: T1, FLI1 (Homo sapiens, UniProt Q01543 1-452); conditions: protein: recombinant; tags: N-terminal GST; dsDNA, one strand shown
# T1 sequence: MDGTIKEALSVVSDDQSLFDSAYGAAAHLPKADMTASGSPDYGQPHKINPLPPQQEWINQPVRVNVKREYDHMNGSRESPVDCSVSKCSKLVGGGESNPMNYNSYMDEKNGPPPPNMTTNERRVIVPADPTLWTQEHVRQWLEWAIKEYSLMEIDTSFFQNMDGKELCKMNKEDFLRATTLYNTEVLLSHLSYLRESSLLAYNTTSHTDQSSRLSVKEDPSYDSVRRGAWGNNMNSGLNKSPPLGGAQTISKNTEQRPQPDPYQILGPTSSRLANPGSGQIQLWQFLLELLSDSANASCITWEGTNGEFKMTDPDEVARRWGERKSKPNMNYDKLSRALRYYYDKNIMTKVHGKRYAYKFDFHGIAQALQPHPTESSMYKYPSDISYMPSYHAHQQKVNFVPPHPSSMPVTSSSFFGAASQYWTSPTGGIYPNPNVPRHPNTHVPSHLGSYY
# Outline: (§1)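 A tag-only sample was pooled with DNA-barcoded human transcription factors that had been expressed in yeast as GST fusions and captured on glutathione beads. The pools were incubated for 30 min at room temperature with 200 nmole of a random double-stranded 16-mer DNA library in Tris/NaCl/DTT/glycerol buffer, then washed, crosslinked with 0.1% formaldehyde, proximity-ligated (BsaI/T4 ligase, 1 h, 37 °C), PCR-amplified and sequenced on an Illumina NextSeq500. Binding signal is each hexamer's read frequency for a factor divided by its frequency for the tag-only sample.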
# ELK1 = target: T2, ELK1 (Homo sapiens, UniProt P19419 1-428); conditions: protein: recombinant; tags: N-terminal GST; dsDNA, one strand shown
# T2 sequence: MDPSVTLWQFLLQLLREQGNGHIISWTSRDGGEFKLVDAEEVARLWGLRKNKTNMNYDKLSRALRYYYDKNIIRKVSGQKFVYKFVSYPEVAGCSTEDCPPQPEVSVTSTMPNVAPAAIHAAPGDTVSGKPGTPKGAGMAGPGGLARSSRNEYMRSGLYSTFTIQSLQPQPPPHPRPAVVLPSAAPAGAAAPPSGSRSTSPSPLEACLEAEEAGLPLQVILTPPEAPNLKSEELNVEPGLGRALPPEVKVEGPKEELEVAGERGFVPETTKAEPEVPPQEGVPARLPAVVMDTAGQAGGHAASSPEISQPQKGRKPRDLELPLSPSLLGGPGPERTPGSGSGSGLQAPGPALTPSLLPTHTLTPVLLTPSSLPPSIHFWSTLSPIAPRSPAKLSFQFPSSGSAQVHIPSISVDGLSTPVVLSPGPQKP
# Outline: as §1
# GABPA = target: T3, GABPA (Homo sapiens, UniProt Q06546 1-454); conditions: protein: recombinant; tags: N-terminal GST; dsDNA, one strand shown
# T3 sequence: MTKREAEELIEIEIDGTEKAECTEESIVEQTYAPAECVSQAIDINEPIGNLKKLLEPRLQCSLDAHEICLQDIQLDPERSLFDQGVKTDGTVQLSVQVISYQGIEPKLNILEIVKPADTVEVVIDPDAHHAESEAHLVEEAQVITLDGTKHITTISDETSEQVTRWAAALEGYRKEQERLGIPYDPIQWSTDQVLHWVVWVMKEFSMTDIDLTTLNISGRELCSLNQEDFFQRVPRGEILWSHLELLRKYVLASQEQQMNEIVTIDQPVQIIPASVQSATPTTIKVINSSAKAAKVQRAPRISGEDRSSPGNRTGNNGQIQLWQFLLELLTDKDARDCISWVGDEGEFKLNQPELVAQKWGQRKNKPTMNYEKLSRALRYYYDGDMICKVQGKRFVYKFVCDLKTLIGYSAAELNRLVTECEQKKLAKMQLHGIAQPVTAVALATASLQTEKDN
# Outline: as §1
# ERG = target: T4, ERG (Homo sapiens, UniProt P11308 1-479); conditions: protein: recombinant; tags: N-terminal GST; dsDNA, one strand shown
# T4 sequence: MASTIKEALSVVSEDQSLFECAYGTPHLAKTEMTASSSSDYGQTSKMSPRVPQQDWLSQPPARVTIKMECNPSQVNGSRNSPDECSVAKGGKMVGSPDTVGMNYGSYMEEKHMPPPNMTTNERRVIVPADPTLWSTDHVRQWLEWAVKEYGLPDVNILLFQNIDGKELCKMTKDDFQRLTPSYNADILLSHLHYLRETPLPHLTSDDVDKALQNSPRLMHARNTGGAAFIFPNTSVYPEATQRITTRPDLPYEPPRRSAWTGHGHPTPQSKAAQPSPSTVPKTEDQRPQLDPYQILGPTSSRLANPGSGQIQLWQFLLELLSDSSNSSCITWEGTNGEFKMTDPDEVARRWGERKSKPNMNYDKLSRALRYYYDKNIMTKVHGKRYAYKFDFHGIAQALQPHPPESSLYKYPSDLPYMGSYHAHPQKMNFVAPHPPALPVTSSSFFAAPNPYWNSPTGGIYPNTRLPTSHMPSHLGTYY
# Outline: as §1
# ELF1 = ELF1 (Homo sapiens, UniProt P32519 1-619); conditions: protein: recombinant; tags: N-terminal GST; dsDNA, one strand shown
# Sequence of ELF1 (P32519 whole entry): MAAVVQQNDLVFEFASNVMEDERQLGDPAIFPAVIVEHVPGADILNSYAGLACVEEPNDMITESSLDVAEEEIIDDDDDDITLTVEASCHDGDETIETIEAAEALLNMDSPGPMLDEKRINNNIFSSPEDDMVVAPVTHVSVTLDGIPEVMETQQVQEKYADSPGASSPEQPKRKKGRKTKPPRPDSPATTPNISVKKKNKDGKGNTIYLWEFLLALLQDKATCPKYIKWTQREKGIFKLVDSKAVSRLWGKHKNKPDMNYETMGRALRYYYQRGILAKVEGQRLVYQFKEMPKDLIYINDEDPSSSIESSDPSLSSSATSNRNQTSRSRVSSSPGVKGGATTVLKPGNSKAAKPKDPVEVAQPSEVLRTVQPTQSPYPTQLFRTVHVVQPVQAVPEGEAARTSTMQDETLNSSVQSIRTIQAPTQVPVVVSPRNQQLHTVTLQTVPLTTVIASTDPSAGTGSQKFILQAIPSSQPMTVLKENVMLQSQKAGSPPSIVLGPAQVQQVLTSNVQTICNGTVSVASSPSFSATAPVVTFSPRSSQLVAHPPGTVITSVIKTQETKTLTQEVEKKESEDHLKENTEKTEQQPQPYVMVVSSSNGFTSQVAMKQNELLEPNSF
# Outline: as §1
# EHF = target: T5, EHF (Homo sapiens, UniProt Q9NZC4 1-300); conditions: protein: recombinant; tags: N-terminal GST; dsDNA, one strand shown
# T5 sequence: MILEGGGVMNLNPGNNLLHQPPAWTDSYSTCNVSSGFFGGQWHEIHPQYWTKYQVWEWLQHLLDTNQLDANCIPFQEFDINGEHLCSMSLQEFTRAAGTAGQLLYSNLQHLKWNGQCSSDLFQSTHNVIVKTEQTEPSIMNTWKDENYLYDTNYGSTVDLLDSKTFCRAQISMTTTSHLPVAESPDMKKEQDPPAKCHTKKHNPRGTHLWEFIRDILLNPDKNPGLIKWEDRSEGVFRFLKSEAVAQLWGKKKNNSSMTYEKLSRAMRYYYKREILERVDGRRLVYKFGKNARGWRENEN
# Outline: as §1
# SPI1 = SPI1 (Homo sapiens, UniProt P17947 1-270); conditions: protein: recombinant; tags: N-terminal GST; dsDNA, one strand shown
# Outline: as §1
# SPIB = SPIB (Homo sapiens, UniProt Q01892 1-262); conditions: protein: recombinant; tags: N-terminal GST; dsDNA, one strand shown
# Sequence of SPIB (Q01892 whole entry): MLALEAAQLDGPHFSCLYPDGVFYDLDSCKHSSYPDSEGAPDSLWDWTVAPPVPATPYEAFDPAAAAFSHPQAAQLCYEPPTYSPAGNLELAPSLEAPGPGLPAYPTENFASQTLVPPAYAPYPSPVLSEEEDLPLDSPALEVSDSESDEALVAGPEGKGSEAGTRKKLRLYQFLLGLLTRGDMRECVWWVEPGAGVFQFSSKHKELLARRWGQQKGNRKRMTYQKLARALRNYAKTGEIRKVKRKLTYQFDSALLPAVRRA
# Outline: as §1
# ELK3 = target: T6, ELK3 (Homo sapiens, UniProt P41970 1-407); conditions: protein: recombinant; tags: N-terminal GST; dsDNA, one strand shown
# T6 sequence: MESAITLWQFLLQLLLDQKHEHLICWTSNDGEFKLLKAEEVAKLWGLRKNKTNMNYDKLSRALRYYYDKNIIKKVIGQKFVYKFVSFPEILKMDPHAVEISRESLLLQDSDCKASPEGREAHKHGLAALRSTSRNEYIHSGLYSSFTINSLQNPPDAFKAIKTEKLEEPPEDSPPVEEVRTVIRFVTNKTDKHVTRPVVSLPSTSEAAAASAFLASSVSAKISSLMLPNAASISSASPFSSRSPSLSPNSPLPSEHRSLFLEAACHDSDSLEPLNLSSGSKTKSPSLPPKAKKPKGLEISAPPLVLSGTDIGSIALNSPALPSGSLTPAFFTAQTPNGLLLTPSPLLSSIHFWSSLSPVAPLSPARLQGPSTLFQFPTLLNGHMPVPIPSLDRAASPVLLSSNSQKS
# Outline: as §1
# FEV = target: T7, FEV (Homo sapiens, UniProt Q99581 1-238); conditions: protein: recombinant; tags: N-terminal GST; dsDNA, one strand shown
# T7 sequence: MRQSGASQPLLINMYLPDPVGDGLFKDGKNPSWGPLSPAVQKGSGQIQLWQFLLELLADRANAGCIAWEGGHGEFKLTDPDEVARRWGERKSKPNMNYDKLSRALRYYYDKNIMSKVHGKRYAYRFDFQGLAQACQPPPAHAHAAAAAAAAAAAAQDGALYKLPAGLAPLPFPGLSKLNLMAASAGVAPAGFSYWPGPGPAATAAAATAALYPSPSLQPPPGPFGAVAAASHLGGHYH
# Outline: as §1
# ETV5 = ETV5 (Homo sapiens, UniProt P41161 1-510); conditions: protein: recombinant; tags: N-terminal GST; dsDNA, one strand shown
# Sequence of ETV5 (P41161 whole entry): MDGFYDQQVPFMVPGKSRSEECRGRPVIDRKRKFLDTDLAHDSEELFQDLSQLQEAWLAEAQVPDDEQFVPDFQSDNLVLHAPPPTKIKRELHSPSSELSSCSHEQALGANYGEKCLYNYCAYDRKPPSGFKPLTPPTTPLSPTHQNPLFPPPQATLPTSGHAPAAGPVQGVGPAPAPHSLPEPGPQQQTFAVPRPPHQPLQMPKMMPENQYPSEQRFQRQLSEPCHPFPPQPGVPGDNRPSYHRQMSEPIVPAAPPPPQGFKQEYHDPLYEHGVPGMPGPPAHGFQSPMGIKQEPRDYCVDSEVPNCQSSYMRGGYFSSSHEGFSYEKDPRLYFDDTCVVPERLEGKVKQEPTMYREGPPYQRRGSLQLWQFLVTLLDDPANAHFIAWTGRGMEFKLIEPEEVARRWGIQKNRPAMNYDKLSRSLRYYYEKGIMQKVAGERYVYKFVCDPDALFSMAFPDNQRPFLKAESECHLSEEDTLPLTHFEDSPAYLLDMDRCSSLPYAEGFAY
# Outline: as §1
# HSF1 = HSF1 (Homo sapiens, UniProt Q00613 1-529); conditions: protein: recombinant; tags: N-terminal GST; chain copies: 3; dsDNA, one strand shown
# Sequence of HSF1 (Q00613 whole entry): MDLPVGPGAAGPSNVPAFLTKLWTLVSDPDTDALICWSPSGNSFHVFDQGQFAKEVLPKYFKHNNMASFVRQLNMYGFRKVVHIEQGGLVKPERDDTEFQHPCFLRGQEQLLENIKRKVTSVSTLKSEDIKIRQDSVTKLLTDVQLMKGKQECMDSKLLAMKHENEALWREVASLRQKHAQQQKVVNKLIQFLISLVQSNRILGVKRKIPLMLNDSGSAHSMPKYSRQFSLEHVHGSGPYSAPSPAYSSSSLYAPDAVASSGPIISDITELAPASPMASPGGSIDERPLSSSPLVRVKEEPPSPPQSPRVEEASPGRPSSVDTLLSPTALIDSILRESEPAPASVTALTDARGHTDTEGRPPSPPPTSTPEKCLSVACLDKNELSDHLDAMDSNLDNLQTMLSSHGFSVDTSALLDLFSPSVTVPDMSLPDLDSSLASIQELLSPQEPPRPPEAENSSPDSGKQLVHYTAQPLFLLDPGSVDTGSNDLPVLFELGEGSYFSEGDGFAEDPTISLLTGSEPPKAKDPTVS
# Outline: as §1
# SPIC = target: T8, SPIC (Homo sapiens, UniProt Q8N5J4 1-248); conditions: protein: recombinant; tags: N-terminal GST; dsDNA, one strand shown
# T8 sequence: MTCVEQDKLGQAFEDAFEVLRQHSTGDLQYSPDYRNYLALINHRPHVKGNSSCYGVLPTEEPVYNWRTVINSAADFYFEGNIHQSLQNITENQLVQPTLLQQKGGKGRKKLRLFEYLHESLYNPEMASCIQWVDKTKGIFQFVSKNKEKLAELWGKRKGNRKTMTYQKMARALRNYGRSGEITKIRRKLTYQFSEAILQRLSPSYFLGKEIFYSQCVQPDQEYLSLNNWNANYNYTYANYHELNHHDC
# Outline: as §1
# ELF4 = ELF4 (Homo sapiens, UniProt Q99607 1-663); conditions: protein: recombinant; tags: N-terminal GST; dsDNA, one strand shown
# Sequence of ELF4 (Q99607 whole entry): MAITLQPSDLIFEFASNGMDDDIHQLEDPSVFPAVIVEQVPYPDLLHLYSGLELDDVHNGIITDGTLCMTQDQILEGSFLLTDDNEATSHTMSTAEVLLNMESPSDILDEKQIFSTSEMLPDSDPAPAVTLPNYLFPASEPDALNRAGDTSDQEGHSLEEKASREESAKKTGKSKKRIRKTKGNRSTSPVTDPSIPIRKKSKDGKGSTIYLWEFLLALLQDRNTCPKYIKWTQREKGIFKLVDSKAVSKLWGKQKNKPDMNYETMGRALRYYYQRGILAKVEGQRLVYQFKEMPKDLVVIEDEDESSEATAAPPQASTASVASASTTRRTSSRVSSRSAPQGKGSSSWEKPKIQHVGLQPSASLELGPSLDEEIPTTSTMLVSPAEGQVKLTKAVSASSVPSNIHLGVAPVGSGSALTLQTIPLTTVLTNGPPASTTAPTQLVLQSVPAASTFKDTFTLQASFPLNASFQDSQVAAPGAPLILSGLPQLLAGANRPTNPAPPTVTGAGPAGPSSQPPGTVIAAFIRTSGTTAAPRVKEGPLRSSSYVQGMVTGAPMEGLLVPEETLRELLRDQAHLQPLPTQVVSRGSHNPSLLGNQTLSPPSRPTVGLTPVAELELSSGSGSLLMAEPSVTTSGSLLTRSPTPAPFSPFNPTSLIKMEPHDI
# Outline: as §1
# ELK4 = target: T9, ELK4 (Homo sapiens, UniProt P28324-2 1-405); conditions: protein: recombinant; tags: N-terminal GST; dsDNA, one strand shown
# T9 sequence: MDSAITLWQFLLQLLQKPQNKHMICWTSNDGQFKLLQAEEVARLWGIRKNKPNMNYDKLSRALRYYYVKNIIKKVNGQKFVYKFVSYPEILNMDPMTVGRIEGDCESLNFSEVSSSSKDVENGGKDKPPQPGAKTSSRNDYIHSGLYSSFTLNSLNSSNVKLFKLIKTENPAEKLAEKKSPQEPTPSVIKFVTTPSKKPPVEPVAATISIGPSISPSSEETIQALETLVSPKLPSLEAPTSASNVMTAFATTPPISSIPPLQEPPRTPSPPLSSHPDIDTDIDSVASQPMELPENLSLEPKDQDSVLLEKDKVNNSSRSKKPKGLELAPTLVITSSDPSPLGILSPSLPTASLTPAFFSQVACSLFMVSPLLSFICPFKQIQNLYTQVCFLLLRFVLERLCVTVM
# Outline: as §1
# ETV2 = target: T10, ETV2 (Homo sapiens, UniProt O00321 1-342); conditions: protein: recombinant; tags: N-terminal GST; dsDNA, one strand shown
# T10 sequence: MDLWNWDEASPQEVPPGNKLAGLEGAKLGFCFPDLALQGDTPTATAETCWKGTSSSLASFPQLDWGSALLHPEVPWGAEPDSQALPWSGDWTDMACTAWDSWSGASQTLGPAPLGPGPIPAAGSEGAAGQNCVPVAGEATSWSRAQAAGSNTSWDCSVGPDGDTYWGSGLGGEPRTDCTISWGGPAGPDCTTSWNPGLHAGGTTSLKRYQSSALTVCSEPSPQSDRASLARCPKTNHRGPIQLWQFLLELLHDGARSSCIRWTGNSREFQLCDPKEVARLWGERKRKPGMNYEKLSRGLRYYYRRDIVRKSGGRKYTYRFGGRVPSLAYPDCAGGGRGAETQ
# Outline: as §1
# ELF3 = target: T11, ELF3 (Homo sapiens, UniProt P78545 1-371); conditions: protein: recombinant; tags: N-terminal GST; dsDNA, one strand shown
# T11 sequence: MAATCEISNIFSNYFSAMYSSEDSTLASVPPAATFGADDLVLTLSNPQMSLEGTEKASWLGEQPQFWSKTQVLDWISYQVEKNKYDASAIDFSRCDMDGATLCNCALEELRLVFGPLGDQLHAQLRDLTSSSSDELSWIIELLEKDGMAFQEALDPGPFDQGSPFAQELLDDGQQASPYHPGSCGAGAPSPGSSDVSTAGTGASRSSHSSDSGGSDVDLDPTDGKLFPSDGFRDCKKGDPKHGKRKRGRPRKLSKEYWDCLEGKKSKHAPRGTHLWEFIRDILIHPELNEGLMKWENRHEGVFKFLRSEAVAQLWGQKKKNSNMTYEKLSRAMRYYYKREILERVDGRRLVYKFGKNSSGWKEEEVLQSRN
# Outline: as §1
# CRX = CRX (Homo sapiens, UniProt O43186 1-299); conditions: protein: recombinant; tags: N-terminal GST; dsDNA, one strand shown
# Sequence of CRX (O43186 whole entry): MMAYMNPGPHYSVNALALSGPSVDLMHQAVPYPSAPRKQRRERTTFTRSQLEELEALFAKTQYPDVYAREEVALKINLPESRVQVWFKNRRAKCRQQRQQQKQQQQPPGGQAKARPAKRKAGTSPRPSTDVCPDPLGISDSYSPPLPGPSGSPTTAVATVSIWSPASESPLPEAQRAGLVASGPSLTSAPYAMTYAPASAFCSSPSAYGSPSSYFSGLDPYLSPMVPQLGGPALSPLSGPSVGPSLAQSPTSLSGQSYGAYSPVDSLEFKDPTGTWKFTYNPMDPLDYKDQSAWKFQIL
# Outline: as §1
# ETV1 = ETV1 (Homo sapiens, UniProt P50549 1-477); conditions: protein: recombinant; tags: N-terminal GST; dsDNA, one strand shown
# Sequence of ETV1 (P50549 whole entry): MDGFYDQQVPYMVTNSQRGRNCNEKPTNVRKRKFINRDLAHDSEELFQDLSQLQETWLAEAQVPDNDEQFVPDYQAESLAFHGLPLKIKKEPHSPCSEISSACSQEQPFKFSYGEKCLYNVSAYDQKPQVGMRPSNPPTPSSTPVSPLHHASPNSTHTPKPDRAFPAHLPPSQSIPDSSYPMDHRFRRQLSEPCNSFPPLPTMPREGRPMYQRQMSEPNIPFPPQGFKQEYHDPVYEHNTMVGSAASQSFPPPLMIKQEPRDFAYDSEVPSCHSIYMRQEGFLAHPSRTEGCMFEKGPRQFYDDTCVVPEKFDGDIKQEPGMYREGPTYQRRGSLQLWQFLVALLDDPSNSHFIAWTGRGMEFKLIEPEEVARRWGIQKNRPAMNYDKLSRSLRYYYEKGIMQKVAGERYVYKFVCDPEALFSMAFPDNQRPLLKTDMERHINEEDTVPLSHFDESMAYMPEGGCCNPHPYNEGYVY
# Outline: as §1
sequence,measurement,setting,value
TGGGCT,binding signal,FLI1,"1.38 fold enrichment (6-mer frequency, TF over GST control)"
same,binding signal,ELK1,"1.33 fold enrichment (6-mer frequency, TF over GST control)"
same,binding signal,GABPA,"1.48 fold enrichment (6-mer frequency, TF over GST control)"
same,binding signal,ERG,"1.34 fold enrichment (6-mer frequency, TF over GST control)"
same,binding signal,ELF1,"1.48 fold enrichment (6-mer frequency, TF over GST control)"
same,binding signal,EHF,"1.44 fold enrichment (6-mer frequency, TF over GST control)"
same,binding signal,SPI1,"1.43 fold enrichment (6-mer frequency, TF over GST control)"
same,binding signal,SPIB,"1.38 fold enrichment (6-mer frequency, TF over GST control)"
same,binding signal,ELK3,"1.49 fold enrichment (6-mer frequency, TF over GST control)"
same,binding signal,FEV,"1.35 fold enrichment (6-mer frequency, TF over GST control)"
same,binding signal,ETV5,"1.4 fold enrichment (6-mer frequency, TF over GST control)"
same,binding signal,HSF1,"1.19 fold enrichment (6-mer frequency, TF over GST control)"
same,binding signal,SPIC,"1.28 fold enrichment (6-mer frequency, TF over GST control)"
same,binding signal,ELF4,"1.36 fold enrichment (6-mer frequency, TF over GST control)"
same,binding signal,ELK4,"1.29 fold enrichment (6-mer frequency, TF over GST control)"
same,binding signal,ETV2,"1.26 fold enrichment (6-mer frequency, TF over GST control)"
same,binding signal,ELF3,"1.4 fold enrichment (6-mer frequency, TF over GST control)"
same,binding signal,CRX,"1.3 fold enrichment (6-mer frequency, TF over GST control)"
same,binding signal,ETV1,"1.42 fold enrichment (6-mer frequency, TF over GST control)"
